Screening data (PubChem BioAssay)
Rows were chosen to be rich in hits. Some 6.7% of all compounds tested hit in one or more screens of this group.
C diff HTS – C. difficile growth inhibitors, primary screen, HTS; AID 1259249, 2017; Clostridium difficile clinical isolate growth, OD600, 24 h; stronger effect = lower value; growth activity, negative = inhibition, % at 16 µg/mL (by protocol); actives 0.25% (n = 86,000);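 active means mean growth activity at or below -80% and every replicate also at or below -80%; inconclusive means mean at or below -80% but some replicate above -80%; inactive means mean growth activity above -80%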
T cruzi growth-1 – T. cruzi intracellular proliferation inhibitors, primary screen, cell-based, beta-gal Tulahuen parasites, NIH3T3 host, luminescence | inhibition, % at 8.34 µM | T. cruzi beta-gal in NIH3T3, GalScreen luminescence, 90 h | AID 624255, 2012 | actives 5.9% (n = 77,000);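 active means mean inhibition above about 93%, with at least 55% of replicates each passing it, limit read from the data, passing the limit was not always enough; inconclusive means only one of those two conditions holds; inactive means neither condition holds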
Pf Dd2 inh – P. falciparum Dd2 growth inhibitors, primary screen, SYBR Green fluorescence, single dose replicates; activity change, % at 10 µM; 72 h; stronger effect = lower value; actives 2.3% (n = 94,000); in the data active means activity change below about -80%; inconclusive means no clear call, values can overlap the other calls
T cruzi growth-2 – T. cruzi intracellular proliferation inhibitors, confirmation, cell-based, NIH3T3 host, beta-gal parasite, luminescence, cherry-pick | T. cruzi beta-gal in NIH3T3, GalScreen luminescence, 90 h | actives 72% (n = 5,600) | shares compounds with T cruzi growth-1 | inhibition, % at 8.35 µM;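 active means mean replicate inhibition above about 95% and at least 55% of replicates individually reaching it, limit read from the data; inconclusive means only one of the two criteria is met; inactive means neither criterion is met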
T cruzi growth-3 – inhibitors of intracellular T. cruzi replication, confirmation, NIH3T3 host cells, beta-gal parasites, cherry-pick, set 2 | T. cruzi beta-gal in NIH3T3, GalScreen luminescence, 90 h | inhibition, % at 2.09 µM | shares compounds with T cruzi growth-1 | actives 21% (n = 5,600);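 active means mean inhibition above about 95%, with at least 55% of replicates also reaching it, limit read from the data; inconclusive means meets just one of the two conditions; inactive means meets neither condition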
NIH3T3 tox – cytotoxicity in mouse NIH/3T3 fibroblasts, confirmation, cytotoxicity control for T. cruzi proliferation inhibitor project, cell-based, cherry-pick, single point. shares compounds with T cruzi growth-1. NIH/3T3 viability, CellTiter-Glo ATP luminescence, 90 h. cytotoxicity (signal decrease), % at 8.35 µM. actives 14% (n = 5,600). AID 651742, 2012;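 active means mean signal decrease across replicates above about 35% based on untreated-well scatter, with enough replicates individually passing, limit read from the data; inconclusive means no rule stated though some were filed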
NIH3T3 tox 2 – NIH/3T3 fibroblast cytotoxicity, confirmation, cytotoxicity control, cell-based, cherry-pick, single point, set 2. shares compounds with T cruzi growth-1. NIH/3T3 viability, CellTiter-Glo ATP luminescence, 90 h. inhibition, % at 24.9 µM. actives 56% (n = 5,600);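 active means mean loss of cell viability signal at or above a set limit, and enough replicates individually reaching it; inconclusive means meets only the mean limit or only the replicate share; inactive means meets neither condition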
Of the large screens only hits and unclear results are named; the others gave an inactive call (follow-up assays come after a bar, where shown); ! = not active in a repeat.

C/C=C/c1ccc([C@@H]2[C@@H](C#N)N(c3nc(CC)cs3)[C@H]2CO)cc1	none
CN1C(=O)c2cc(NC(=O)c3cccc(F)c3)ccc2OC[C@@H]2O[C@H](CC(=O)NCC3CCCCC3)CC[C@@H]21	T cruzi growth-1 117 (no result: Pf Dd2 inh) | T cruzi growth-2 inactive | T cruzi growth-3 inactive | NIH3T3 tox 43! | NIH3T3 tox 2 85
C[C@@H]1CCCCO[C@H](CN(C)S(=O)(=O)c2cccs2)[C@@H](C)CN([C@@H](C)CO)C(=O)c2cc(NC(=O)C3CCCCC3)ccc2O1	none
CC=Cc1ccc2n(c1=O)C[C@@H]1[C@@H](CO)[C@H](C(=O)NCC3CC3)[C@H]2N1CC1CCOCC1 (mixture of isomers)	none
CN1C(=O)c2cc(NC(=O)c3cccc(F)c3)ccc2OC[C@H]2O[C@H](CC(=O)NCc3ccccc3Cl)CC[C@@H]21	none
COc1ccc(CN(C)C[C@@H]2OCCCC[C@@H](C)Oc3ccc(NC(=O)Nc4ccc(OC)cc4)cc3C(=O)N([C@@H](C)CO)C[C@H]2C)cc1	none (no result: C diff HTS)
C[C@@H]1CN([C@H](C)CO)C(=O)Cc2cc(NS(=O)(=O)c3cccs3)ccc2O[C@@H]1CN(C)S(=O)(=O)c1ccc(Cl)cc1	none
C[C@H](CO)N1C[C@H](C)[C@@H](CN(C)S(=O)(=O)c2ccc(Cl)cc2)OCCCC[C@H](C)Oc2ccc(NC(=O)NC3CCCCC3)cc2C1=O	T cruzi growth-1 106 (no result: Pf Dd2 inh) | T cruzi growth-2 109 | T cruzi growth-3 inactive | NIH3T3 tox inactive | NIH3T3 tox 2 inactive
Cc1ccc(S(=O)(=O)Nc2ccc3c(c2)C(=O)N([C@@H](C)CO)C[C@H](C)[C@@H](CN(C)C(=O)Nc2ccc(C(F)(F)F)cc2)OCCCC[C@@H](C)O3)cc1	none
O=C(C[C@H]1C=C[C@H](NC(=O)c2ccccc2)[C@@H](CO)O1)NCc1ccncn1	none (no result: C diff HTS)
Cc1cccc(S(=O)(=O)N2CCCCN3[C@H](CO)[C@H](c4ccc(C#C[C@H](C)O)cc4)[C@H]3C2)c1	T cruzi growth-1 105.8 | T cruzi growth-2 inconclusive | T cruzi growth-3 inactive | NIH3T3 tox inactive | NIH3T3 tox 2 41.0
C[C@H](CO)N1C[C@H](C)[C@H](CN(C)S(=O)(=O)c2cccs2)OCCCC[C@H](C)Oc2ccc(NC(=O)Nc3ccc4c(c3)OCO4)cc2C1=O	T cruzi growth-1 86.4 | T cruzi growth-2 105.9 | T cruzi growth-3 inactive | NIH3T3 tox inactive | NIH3T3 tox 2 27.0
Cc1ccc(-c2ccc3c(c2)O[C@H](CN(C)Cc2cccnc2)[C@@H](C)CN([C@H](C)CO)S3(=O)=O)cc1	T cruzi growth-1 119, Pf Dd2 inh inconclusive | T cruzi growth-2 99 | T cruzi growth-3 112 | NIH3T3 tox 80 | NIH3T3 tox 2 92
Cc1ccc(S(=O)(=O)NCC[C@@H]2CC[C@@H](NC(=O)c3ccccn3)[C@H](CO)O2)cc1	none
C[C@@H]1CN([C@H](C)CO)S(=O)(=O)c2ccc(Br)cc2O[C@@H]1CN(C)S(=O)(=O)c1ccccc1	none (no result: T cruzi growth-1)
Cc1ccc(-c2ccc3c(c2)O[C@H](CN(C)C(=O)Nc2ccc(F)cc2)[C@H](C)CN([C@@H](C)CO)S3(=O)=O)cc1	T cruzi growth-1 119 | T cruzi growth-2 97 | T cruzi growth-3 inactive | NIH3T3 tox inactive | NIH3T3 tox 2 inactive
CCCNC(=O)Nc1ccc2c(c1)C(=O)N(C)C[C@@H](OC)[C@H](C)CN(C(=O)C1CCC1)[C@H](C)CO2	none (no result: C diff HTS, Pf Dd2 inh)
C[C@@H]1CN([C@@H](C)CO)C(=O)c2cc(NS(=O)(=O)c3ccc(Cl)cc3)ccc2O[C@@H](C)CCCCO[C@@H]1CN(C)C(=O)Cc1ccccc1	none
CCC(=O)Nc1ccc2c(c1)C(=O)N(C)[C@H]1CC[C@@H](CC(=O)NCC3CCCCC3)O[C@H]1CO2	none
CCC(=O)N1CC2(C1)[C@H](c1ccc(-c3ccc(F)cc3)cc1)[C@H](CO)N2S(C)(=O)=O	none (no result: T cruzi growth-1)
COc1ccc2c3c(n(C)c2c1)[C@@H](CO)N(C)CC31CN(C(=O)NC(C)C)C1	none (no result: T cruzi growth-1)
O=C(C[C@H]1CC[C@H](NC(=O)C2CCOCC2)[C@@H](CO)O1)Nc1ccc(-c2ccccc2)cc1	none
C[C@H](CO)N1C[C@H](C)[C@@H](CN(C)Cc2ccc(C(=O)Nc3ccccc3N)cc2)Oc2ccc(NS(C)(=O)=O)cc2CC1=O	none
C[C@@H]1CN([C@@H](C)CO)C(=O)Cc2cc(NC(=O)Nc3ccc(C(F)(F)F)cc3)ccc2O[C@@H]1CN(C)Cc1ccncc1	none (no result: T cruzi growth-1)
C[C@H](CO)N1C[C@H](C)[C@@H](CN(C)S(=O)(=O)c2ccc(F)cc2)OCCCC[C@H](C)Oc2ccc(NS(=O)(=O)c3ccc(F)cc3)cc2C1=O	T cruzi growth-1 98 | T cruzi growth-2 96 | T cruzi growth-3 inactive | NIH3T3 tox 66 | NIH3T3 tox 2 59
C[C@@H]1CCCCO[C@H](CN(C)Cc2ccc(C(F)(F)F)cc2)[C@@H](C)CN([C@@H](C)CO)C(=O)c2cc(NS(=O)(=O)c3cn(C)cn3)ccc2O1	none
C[C@H]1CN([C@@H](C)CO)S(=O)(=O)c2ccc(-c3cccc(F)c3)cc2O[C@H]1CN(C)C(=O)Nc1cc(F)ccc1F	T cruzi growth-1 112 | T cruzi growth-2 105 | T cruzi growth-3 102 | NIH3T3 tox 63 | NIH3T3 tox 2 42
COc1ccc(CN(C)C[C@H]2OCCCC[C@H](C)Oc3ccc(NS(=O)(=O)c4ccc(F)cc4)cc3C(=O)N([C@H](C)CO)C[C@@H]2C)cc1	none
CC(C)NC(=O)N(C)C[C@@H]1Oc2cc(C#Cc3cccc(F)c3)ccc2S(=O)(=O)N([C@@H](C)CO)C[C@@H]1C	none
C[C@@H]1CN([C@H](C)CO)S(=O)(=O)c2ccc(-c3cncnc3)cc2O[C@@H]1CN(C)Cc1cncnc1	none
CN1C(=O)c2cc(NC(=O)c3ccc(F)c(F)c3)ccc2OC[C@H]2O[C@@H](CC(=O)N[C@@H]3CCN(Cc4ccccc4)C3)CC[C@@H]21	T cruzi growth-1 98 (no result: Pf Dd2 inh) | T cruzi growth-2 inactive | T cruzi growth-3 inactive | NIH3T3 tox inactive | NIH3T3 tox 2 inactive
Cc1cccc(-c2ccc([C@H]3[C@H]4CN(CCC(F)(F)F)CCCCN4[C@H]3CO)cc2)c1	T cruzi growth-1 inconclusive | T cruzi growth-2 103 | T cruzi growth-3 116 | NIH3T3 tox inactive | NIH3T3 tox 2 105
COc1ccc(C#Cc2cnc3c(c2)C(=O)N([C@@H](C)CO)C[C@@H](C)[C@@H](CN(C)CC2CC2)O3)cc1	none (no result: C diff HTS)
CC(=O)NC[C@@H]1[C@@H](c2ccc(C3=CCCCC3)cc2)[C@H](CO)N1C(=O)NC(C)C	none
C[C@H]1CN([C@@H](C)CO)S(=O)(=O)c2ccc(C#Cc3ccccc3)cc2O[C@H]1CN(C)C(=O)c1ccccn1	none
COc1ccc(CN(C)C[C@H]2OCCCC[C@H](C)Oc3ccc(NC(=O)Nc4ccc(OC)cc4)cc3C(=O)N([C@@H](C)CO)C[C@@H]2C)cc1	T cruzi growth-1 110 (no result: C diff HTS) | T cruzi growth-2 112 | T cruzi growth-3 inactive | NIH3T3 tox inactive | NIH3T3 tox 2 104
